Data on 6 compounds can be found in PubChem BioAssay (NCATS).

Assay [1] addresses Lysosomal acid glucosylceramidase (Homo sapiens) (UniProt P04062). Nature of the assay: Glucocerebrosidase-p2 (AID 348; in the data active = potency below about 10 µM; also: potency is read from the fitted curve at half-maximal effect). The note with it: purified GBA, blue fluorogenic substrate, 40 min. The essentials: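 Normal human glucocerebrosidase (0.2 nM) with blue fluorogenic substrate (80 uM final) in citrate/phosphate pH 5.9 with 10mM sodium taurocholate, 0.01% tween-20; 40 min RT, NaOH/glycine stop; fluorescence Ex 365/Em 440; AC50 from a titration from 0.6 nM upwards.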

A short description of assay [2]: AP1 Signaling Pathway (AID 357; active = well fitted curve in either direction with a large enough effect, not every such curve was filed as active; also: % is scaled to controls: 0 for no effect and ±100 for the full control effect). To be noted: ME-180 AP-1-bla reporter, EGF-induced, beta-lactamase ratio, 5 h; at 7.69 µM (top of the series) unless noted. The essentials:
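ME-180 cells with beta-lactamase reporter under AP-1 response element, stimulated with EC50 EGF; compounds tested in titration series, 5 h at 37 °C. CCF4 substrate added 2.5 h at room temperature; 460/530 nm emission ratio gave %activity and AC50.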

Assay [3] deals with Cytochrome P450 1A2 (Homo sapiens) (UniProt P05177). Nature of the assay: p450-cyp1a2 (AID 410; calls by dose curve; also: potency is read from the fitted curve at half-maximal effect). The note with it: recombinant CYP1A2, luciferin-ME demethylation, luminescence; series mostly up to 57 µM. The essentials: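 Read-out is luminescence from luciferin produced by CYP1A2 demethylation of Luciferin-ME (100uM, at Km). Detection reagent stopped the 60 min NADPH-dependent reaction; signals were normalized to 57 uM furafylline.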

Assay [4] in a line: NFAT Signaling Pathway (AID 444; active = well fitted curve in either direction with a large enough effect, not every such curve was filed as active;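 also: carbachol stimulus at about its EC50 of 1 µM final; % is scaled to controls: 0 for no effect and ±100 for the full control effect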). To be noted: Jurkat NFAT-bla M1, carbachol, beta-lactamase ratio, 5 h; at 7.69 µM (top of the series) unless noted. The essentials:
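Jurkat cells carrying an NFAT-driven β-lactamase reporter and co-transfected muscarinic M1 receptor were treated with compound plus carbachol (1 uM final, an EC50 level) for 5 h at 37 °C. CCF4 loading followed for 1 h at RT; 460/530 nm ratio gave %activity.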

The nature of assay [5]: Stat Signaling Pathway (AID 446; active = well fitted curve in either direction with a large enough effect, not every such curve was filed as active;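 also: ME-180 cervical cancer cells given 40 pM IL-6 alongside compound; SIE-controlled beta-lactamase reporter measured as 460/530 nm FRET emission ratio; % is scaled to controls: 0 for no effect and ±100 for the full control effect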). The note with it: ME-180 SIE beta-lactamase reporter, IL-6 stimulated, 5 h; at 7.69 µM (top of the series) unless noted. The essentials: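 Compound effects on IL-6-induced STAT reporter activity were measured in ME-180 cells. After overnight culture, cells were co-treated with 40 pM IL-6 for 5 hrs before beta-lactamase substrate loading at room temperature.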

Assay [6] deals with Glucocorticoid receptor (Homo sapiens) (UniProt P04150). Nature of the assay: GR-GFP Redistribution (AID 450;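 active = compounds whose dose series gives a full or clear partial fitted curve of increased nuclear translocation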; also: potency is read from the fitted curve at half-maximal effect). To be noted: U2OS GR-GFP nuclear translocation, laser cytometry, 2 h.
Assay [7] shares this target. Nature of the assay: GR-EFC Redistribution (AID 451; calls by dose curve; also: potency is read from the fitted curve at half-maximal effect). The note with it: CHO-K1 GR-EFC translocation, beta-gal luminescence, 2 h. The essentials: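 CHO-K1 cells stably expressing nuclear-localized β-gal enzyme acceptor and GR fused C-terminally to the enzyme donor fragment; ligand-driven nuclear translocation restores β-gal by complementation. Compounds titrated up to 46 uM final, 2 h at 37 °C; luminescence read.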

For assay [8], the target named is Mitogen-activated protein kinase 10 (Mus musculus) (UniProt Q61831). Nature of the assay: JNK3 AlphaScreen Assay (AID 530; active = well fitted curve in either direction with a large enough effect, not every such curve was filed as active;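 also: kinase came from lysate of stimulated human HepG2 cells; % is scaled to controls: 0 for no effect and ±100 for the full control effect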). To be noted: JNK3 lysate, c-Jun phosphorylation; series mostly up to 57.1 µM. The essentials: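 Biotinylated GST-cJun(1-79) served as substrate for JNK3 in HepG2 lysates stimulated with IL-1beta and TNF-alpha. ATP was 10 uM final, pH 7.6. Ser73 phosphorylation was quantified by AlphaScreen (680 nm excitation).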
For orientation: Alpha assays give light when donor and acceptor beads are brought close together.

In assay [9] the target is 3',5'-cyclic-AMP phosphodiesterase 4B (Homo sapiens) (UniProt Q07343). Nature of the assay: qHTS Assay for Inhibitors of PDE-IV (AID 607; active = well fitted activation curve with a large enough effect in the main read-out, with a control signal flat, not every such curve was filed as active; also: % of control where 0% means no effect). To be noted: HEK293 ACTOne CNG channel cells, membrane potential fluorescence; series mostly up to 22.9 µM. A digest of the protocol:
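ACTOne HEK293 cells carry a modified cAMP-gated CNG channel and express endogenous PDE4; plated 1000 cells/well, compounds up to 22.9 uM final. Membrane-potential dye fluorescence (ex 535/em 590) was read; parental cells received 10 uM forskolin + 100 uM RO 20-1724.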

For assay [10], the target named is Cytochrome P450 3A4 (Homo sapiens) (UniProt P08684). Nature of the assay: qHTS Assay for Inhibitors and Substrates of Cytochrome P450 3A4 (AID 884). Also: nearly all actives have a fitted effect of over 50% in size. Also: potency is read from the fitted curve at half-maximal effect. To be noted: recombinant CYP3A4, Luciferin-PPXE luminescence; series mostly up to 57.1 µM. A digest of the protocol:
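Luminescent readout of luciferin produced by CYP3A4 (20 nM) dealkylation of Luciferin-PPXE, 25 uM (its KM). NADPH-driven reaction ran 60 min at RT after 10 min compound preincubation; data scaled to 57 uM ketoconazole as 100% inhibition.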

Assay [11] has the same target. Nature of the assay: qHTS Assay for Activators of Cytochrome P450 3A4 (AID 885). Also: nearly all actives have a fitted effect of over 65% in size. The note with it: recombinant CYP3A4, Luciferin-PPXE luminescence, 60 min; series mostly up to 57.1 µM. A digest of the protocol: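 CYP3A4 activity: Luciferin-PPXE O-dealkylation, 25uM substrate, 200mM KPO4, RT throughout. Read-out is luciferase luminescence; higher values reflect activation.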
For orientation: Quantitative high-throughput screening tests each substance at several concentrations.

Assay [12] addresses Cytochrome P450 2C19 (Homo sapiens) (UniProt P33261). Nature of the assay: qHTS Assay for Inhibitors and Substrates of Cytochrome P450 2C19 (AID 899). Also: nearly all actives have a fitted effect of over 60% in size. Also: potency is read from the fitted curve at half-maximal effect. To be noted: recombinant CYP2C19, luciferin-H EGE luminescence; series mostly up to 57.1 µM. The essentials: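 NADPH-dependent conversion of Luciferin-H EGE (10uM, at KM) by 5nM enzyme in 50mM KPO4, 60 min at 37C following 10 min compound preincubation. Stopped with luciferin detection buffer; luminescence read after 20 min.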

Assay [13] can be described thus: Confirmation and Secondary Assay for Modulators of Hemoglobin Beta Chain Splicing at IVS2 654 locus (AID 910).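 Also: per-well total GFP intensity by laser scanning cytometry after 2-day treatment; % of control where 0% means no effect.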 The note with it: HeLa EGFP-654 splicing reporter, GFP fluorescence, 48 h; series mostly up to 38.3 µM. A digest of the protocol:
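HeLa cells stably carrying EGFP interrupted by mutant beta-globin IVS2-654 intron (CMV-driven) were treated with compound for 2 days at 37C; corrected splicing was scored as total peak GFP intensity per well (488 nm excitation, 500-520 nm emission).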

Assay [14] is described as follows: Confirmation and Secondary Assay for Modulators of Hemoglobin Beta Chain Splicing at IVS2 705 locus (AID 930).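 Also: HeLa cells stably expressing the EGFP-705 splicing reporter; % of control where 0% means no effect.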 The note with it: HeLa EGFP-705 splicing reporter, GFP fluorescence, 48 h; series mostly up to 38.3 µM. A digest of the protocol: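 Assay measures total GFP intensity per well in HeLa EGFP-705 cells after 2 days with compound; mis-splicing normally truncates EGFP, so fluorescence indicates corrected splicing.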

Assay [15] can be described thus: qHTS Assay for Lipid Storage Modulators (AID 1519; calls by dose curve). To be noted: Drosophila S3 cells, BODIPY lipid droplet/cell ratio, laser cytometry, cells loaded with oleic acid; for activity change, negative = inhibition: at 57.5 µM (top of the series). A digest of the protocol: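 Cells seeded at 5,000 per well were treated with compounds over a concentration series and loaded with oleic acid (400 uM, as added). Lipid droplet fluorescence (488 nm excitation, 500-530 nm channel) was read by laser-scanning cytometry and normalized to 20 uM Triacsin C.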

Assay [16] has as its target Ubiquitin carboxyl-terminal hydrolase 1 (Homo sapiens) (UniProt O94782). Nature of the assay: Inhibitors of USP1/UAF1: Pilot qHTS (AID 504865). Also: nearly all actives have a fitted effect of over 35% in size. Also: potency is read from the fitted curve at half-maximal effect. The note with it: purified USP1/UAF1, Ub-rhodamine cleavage fluorescence; series mostly up to 54.9 µM. The essentials: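 Enzyme-free wells gave the negative control, while test wells held 1nM USP1/UAF1 preincubated with compound for 15 min at room temperature. Ub-Rho at 150nM final started the reaction, and fluorescence at 480/540 nm was recorded kinetically.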

Assay [17] can be described thus: Primary qHTS for small molecule stabilizers of the endoplasmic reticulum resident proteome: Secreted ER Calcium Modulated Protein (SERCaMP) assay (AID 1508630). Also: % is scaled to controls: 0 for no effect and ±100 for the full control effect. The note with it: SH-SY5Y GLuc-SERCaMP (Gaussia luciferase released on ER calcium loss) secretion, thapsigargin, luminescence; series mostly up to 38.4 µM. The essentials:
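The SH-SY5Y reporter protocol was run at 3 concentrations up to 38.3 uM (primary) or 11 concentrations (follow-up): 16 h compound, 100 nM thapsigargin for 4 h, then extracellular luciferase luminescence.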

The target in assay [18] is Dual specificity protein kinase CLK4 (Homo sapiens) (UniProt Q9HAZ1). Nature of the assay: qHTS Assay for Inhibitors of CDC-like Kinase 4 (ADP-FP Assay) (AID 1795). Also: nearly all actives have a fitted effect of over 60% in size. Also: potency is read from the fitted curve at half-maximal effect. To be noted: Transcreener ADP fluorescence polarization; series mostly up to 50 µM. A digest of the protocol:
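Kinase activity was followed as ADP output, converted from fluorescence polarization with a calibration curve. Reactions ran one hour at low ATP (1 uM) with RS peptide substrate.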

Assay [19] in a line: qHTS Assay for Identification of Small Molecule Agonists for Hypoxia Response Element Signaling Pathway (AID 914; active = well fitted activation curve with a large enough effect in the signal ratio, with a control signal flat, not every such curve was filed as active; the % refers to the signal ratio; also: potency is read from the fitted curve at half-maximal effect; as to activation: % of control where 0% means no effect). To be noted: ME-180 (cervical carcinoma) HRE-bla reporter, beta-lactamase ratio, CoCl2, 17 h; activation: stronger effect = higher value. The essentials:
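Compounds in a titration series were added to ME-180 reporter cells alongside an EC50 level of CoCl2. After 17 hours, beta-lactamase activity was read as the 460nm/530nm emission ratio of CCF4, giving AC50 values.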

Setting [20] is: measured here: cell count channel max response.
Where [21] appears, read: measured here: lipid channel max response.

Inconclusive results are not listed. Active and inactive are the calls of the source. Unless noted, calls follow the shape of the dose curve; as a rule, active = well fitted curve in the direction sought with a large enough effect; inconclusive = small, poorly fitted or top-dose-only effect, or another doubt; inactive = no such curve, though single readings can be large; an effect the other way counts as inactive or inconclusive.

Sequence of Glucocorticoid receptor (Homo sapiens) (P04150 whole entry, looked up, the tested form may be a part): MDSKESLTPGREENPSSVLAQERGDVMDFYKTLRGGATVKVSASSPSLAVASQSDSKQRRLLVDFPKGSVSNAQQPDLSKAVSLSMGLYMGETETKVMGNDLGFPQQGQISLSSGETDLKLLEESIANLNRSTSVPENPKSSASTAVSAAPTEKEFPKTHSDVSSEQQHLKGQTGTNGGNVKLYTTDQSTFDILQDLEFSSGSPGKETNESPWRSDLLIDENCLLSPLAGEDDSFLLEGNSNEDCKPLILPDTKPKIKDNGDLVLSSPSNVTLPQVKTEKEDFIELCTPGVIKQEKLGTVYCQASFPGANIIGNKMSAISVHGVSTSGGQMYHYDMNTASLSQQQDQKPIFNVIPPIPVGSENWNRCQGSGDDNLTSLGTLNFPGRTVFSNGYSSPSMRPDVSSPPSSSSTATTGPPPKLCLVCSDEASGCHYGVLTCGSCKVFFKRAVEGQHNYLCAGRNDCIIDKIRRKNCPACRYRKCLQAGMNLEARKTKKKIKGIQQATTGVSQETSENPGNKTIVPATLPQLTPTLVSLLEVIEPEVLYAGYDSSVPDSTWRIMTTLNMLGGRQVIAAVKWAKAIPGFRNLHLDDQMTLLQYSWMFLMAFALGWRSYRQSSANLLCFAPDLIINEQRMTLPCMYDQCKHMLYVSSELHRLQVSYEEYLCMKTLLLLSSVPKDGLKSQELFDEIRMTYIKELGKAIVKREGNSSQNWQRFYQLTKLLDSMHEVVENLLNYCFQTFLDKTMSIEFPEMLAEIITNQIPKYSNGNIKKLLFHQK
Sequence of Lysosomal acid glucosylceramidase (Homo sapiens) (P04062 whole entry, looked up): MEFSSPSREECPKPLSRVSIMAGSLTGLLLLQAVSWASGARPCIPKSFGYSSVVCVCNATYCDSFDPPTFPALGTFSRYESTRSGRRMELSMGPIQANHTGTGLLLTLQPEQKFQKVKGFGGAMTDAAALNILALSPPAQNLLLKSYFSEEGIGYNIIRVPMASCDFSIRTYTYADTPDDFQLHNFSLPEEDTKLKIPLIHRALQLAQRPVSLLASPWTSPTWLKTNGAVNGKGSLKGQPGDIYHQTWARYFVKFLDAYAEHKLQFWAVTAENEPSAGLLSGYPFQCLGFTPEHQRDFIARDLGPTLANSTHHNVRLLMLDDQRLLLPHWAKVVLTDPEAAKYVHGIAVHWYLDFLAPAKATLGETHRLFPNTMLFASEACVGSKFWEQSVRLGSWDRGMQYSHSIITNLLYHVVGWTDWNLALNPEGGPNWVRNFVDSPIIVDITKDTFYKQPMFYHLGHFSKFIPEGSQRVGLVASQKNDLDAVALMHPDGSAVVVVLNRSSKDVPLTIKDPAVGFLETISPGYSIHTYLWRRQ
Sequence of Cytochrome P450 3A4 (Homo sapiens) (P08684 whole entry, looked up): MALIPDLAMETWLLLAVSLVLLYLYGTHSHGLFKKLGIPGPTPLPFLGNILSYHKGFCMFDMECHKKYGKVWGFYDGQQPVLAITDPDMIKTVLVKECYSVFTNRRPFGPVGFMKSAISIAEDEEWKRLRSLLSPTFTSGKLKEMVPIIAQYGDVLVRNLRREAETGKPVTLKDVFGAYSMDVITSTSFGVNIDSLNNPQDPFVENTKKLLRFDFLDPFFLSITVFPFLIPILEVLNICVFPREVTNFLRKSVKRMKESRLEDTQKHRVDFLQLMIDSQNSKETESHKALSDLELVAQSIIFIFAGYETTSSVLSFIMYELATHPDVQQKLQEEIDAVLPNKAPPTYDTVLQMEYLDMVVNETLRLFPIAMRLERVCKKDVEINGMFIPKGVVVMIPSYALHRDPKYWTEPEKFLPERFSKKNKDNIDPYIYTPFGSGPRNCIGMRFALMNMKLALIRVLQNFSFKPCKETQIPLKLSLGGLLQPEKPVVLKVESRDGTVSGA
Sequence of Cytochrome P450 2C19 (Homo sapiens) (P33261 whole entry, looked up): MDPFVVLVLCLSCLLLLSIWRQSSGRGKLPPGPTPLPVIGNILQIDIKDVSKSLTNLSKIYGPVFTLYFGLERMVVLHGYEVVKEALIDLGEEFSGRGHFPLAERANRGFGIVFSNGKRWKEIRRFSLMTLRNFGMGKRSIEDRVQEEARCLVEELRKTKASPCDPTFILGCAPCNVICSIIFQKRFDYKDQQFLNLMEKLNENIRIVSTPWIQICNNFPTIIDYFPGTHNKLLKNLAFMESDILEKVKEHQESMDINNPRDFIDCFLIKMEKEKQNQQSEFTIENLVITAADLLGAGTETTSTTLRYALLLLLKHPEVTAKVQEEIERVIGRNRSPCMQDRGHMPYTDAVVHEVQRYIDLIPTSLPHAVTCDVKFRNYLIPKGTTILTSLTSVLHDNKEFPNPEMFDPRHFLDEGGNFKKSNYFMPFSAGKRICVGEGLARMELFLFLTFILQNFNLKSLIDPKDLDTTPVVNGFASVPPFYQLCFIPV
Sequence of Cytochrome P450 1A2 (Homo sapiens) (P05177 whole entry, looked up): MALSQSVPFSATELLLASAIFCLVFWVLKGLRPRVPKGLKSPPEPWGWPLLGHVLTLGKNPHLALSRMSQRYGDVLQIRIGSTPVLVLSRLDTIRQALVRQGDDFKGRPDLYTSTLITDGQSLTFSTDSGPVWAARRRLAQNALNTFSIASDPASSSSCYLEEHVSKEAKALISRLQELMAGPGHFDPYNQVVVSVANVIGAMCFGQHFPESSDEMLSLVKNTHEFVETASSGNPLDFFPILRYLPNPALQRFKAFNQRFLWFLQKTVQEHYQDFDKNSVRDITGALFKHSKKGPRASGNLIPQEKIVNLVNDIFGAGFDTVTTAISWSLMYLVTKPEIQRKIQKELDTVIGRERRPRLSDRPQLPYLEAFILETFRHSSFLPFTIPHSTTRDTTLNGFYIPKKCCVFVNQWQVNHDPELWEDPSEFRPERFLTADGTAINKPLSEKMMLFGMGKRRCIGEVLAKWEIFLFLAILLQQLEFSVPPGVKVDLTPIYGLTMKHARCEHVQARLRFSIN
Sequence of Dual specificity protein kinase CLK4 (Homo sapiens) (Q9HAZ1 whole entry, looked up): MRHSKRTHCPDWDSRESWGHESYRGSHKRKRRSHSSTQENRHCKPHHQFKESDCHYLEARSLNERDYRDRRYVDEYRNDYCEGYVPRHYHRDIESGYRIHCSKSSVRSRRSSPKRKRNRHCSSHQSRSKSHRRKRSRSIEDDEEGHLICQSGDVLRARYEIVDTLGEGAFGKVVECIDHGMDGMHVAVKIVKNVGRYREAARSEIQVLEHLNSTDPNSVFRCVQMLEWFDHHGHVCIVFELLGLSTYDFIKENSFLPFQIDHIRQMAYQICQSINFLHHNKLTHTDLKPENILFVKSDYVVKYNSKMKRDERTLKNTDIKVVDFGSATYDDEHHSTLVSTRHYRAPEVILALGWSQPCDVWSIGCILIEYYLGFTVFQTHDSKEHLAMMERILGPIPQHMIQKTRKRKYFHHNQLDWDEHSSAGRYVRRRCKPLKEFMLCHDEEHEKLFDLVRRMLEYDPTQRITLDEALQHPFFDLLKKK
Sequence of Ubiquitin carboxyl-terminal hydrolase 1 (Homo sapiens) (O94782 whole entry, looked up): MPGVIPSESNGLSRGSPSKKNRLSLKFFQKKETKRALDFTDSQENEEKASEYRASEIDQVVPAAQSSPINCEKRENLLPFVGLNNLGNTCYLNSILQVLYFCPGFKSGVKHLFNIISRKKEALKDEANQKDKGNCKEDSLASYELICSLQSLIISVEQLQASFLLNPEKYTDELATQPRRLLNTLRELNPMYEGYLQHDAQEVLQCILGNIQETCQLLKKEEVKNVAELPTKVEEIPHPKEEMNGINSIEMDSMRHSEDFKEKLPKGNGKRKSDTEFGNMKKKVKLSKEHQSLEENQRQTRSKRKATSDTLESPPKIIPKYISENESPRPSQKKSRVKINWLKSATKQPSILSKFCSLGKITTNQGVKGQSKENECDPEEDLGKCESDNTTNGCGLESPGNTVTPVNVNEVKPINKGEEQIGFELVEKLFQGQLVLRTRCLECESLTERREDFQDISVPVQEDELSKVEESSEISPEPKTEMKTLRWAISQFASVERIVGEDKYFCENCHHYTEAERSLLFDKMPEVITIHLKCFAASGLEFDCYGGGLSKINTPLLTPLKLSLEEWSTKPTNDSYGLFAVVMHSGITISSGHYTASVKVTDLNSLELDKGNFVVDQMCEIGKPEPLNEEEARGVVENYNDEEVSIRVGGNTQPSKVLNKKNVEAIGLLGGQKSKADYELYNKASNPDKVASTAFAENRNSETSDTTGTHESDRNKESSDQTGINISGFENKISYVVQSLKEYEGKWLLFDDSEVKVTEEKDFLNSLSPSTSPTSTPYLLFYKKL
Sequence of 3',5'-cyclic-AMP phosphodiesterase 4B (Homo sapiens) (Q07343 whole entry, looked up): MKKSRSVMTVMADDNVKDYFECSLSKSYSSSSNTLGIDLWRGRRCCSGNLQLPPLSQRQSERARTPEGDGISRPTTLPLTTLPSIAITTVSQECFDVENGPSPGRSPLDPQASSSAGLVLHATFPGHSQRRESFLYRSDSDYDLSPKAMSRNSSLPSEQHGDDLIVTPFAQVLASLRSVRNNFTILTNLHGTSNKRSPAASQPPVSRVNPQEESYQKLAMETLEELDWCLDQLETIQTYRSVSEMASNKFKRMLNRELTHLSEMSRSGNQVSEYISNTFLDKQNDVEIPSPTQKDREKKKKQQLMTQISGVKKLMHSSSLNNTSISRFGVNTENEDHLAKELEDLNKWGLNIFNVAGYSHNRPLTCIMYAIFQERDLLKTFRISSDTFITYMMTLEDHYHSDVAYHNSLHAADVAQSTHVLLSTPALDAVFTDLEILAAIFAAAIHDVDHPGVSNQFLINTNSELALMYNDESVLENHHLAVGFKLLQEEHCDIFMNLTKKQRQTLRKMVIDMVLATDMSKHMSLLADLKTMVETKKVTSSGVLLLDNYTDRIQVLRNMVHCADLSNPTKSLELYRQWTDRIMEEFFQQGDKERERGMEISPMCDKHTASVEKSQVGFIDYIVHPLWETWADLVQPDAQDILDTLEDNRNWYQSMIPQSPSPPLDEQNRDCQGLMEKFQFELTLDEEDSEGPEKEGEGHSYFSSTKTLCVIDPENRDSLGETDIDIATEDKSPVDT

For `Cc1noc(C)c1-c1nccc(-n2ccnc2)n1`, the Potency in assay [1] was > 11.4 µM (inactive); in [3], 0.2 µM (active); in [6] it was > 46 µM (inactive); in [7], > 46 µM (inactive); in assay [10], 1.26 µM (active); in [12], 3.98 µM (active). Further, the results for the activity change, negative = inhibition in [2], in assay [4] and in [15] were 3.6% (inactive), -0.351% (inactive) and 7.83% (inactive), respectively. For the same compound, the activity, negative = inhibition in assay [5] was 16.2% (inactive). In addition, the call in assay [8], in assay [13] and in [14] was inactive. Besides, the Potency result in [9], in [11], in assay [16] and in assay [17] was “inactive” each time. Also, the max response in assay [15] (setting [20]) was found to be 12.5%; in assay [15] (setting [21]), 20.6%.
As to `c1ncc(-c2ccoc2)c(NC2CC2)n1`, the Potency in [1] is > 11.4 µM (inactive); in [3], 15.8 µM (active); in assay [6] it was > 46 µM (inactive); in [7], > 46 µM (inactive); in assay [10], 7.94 µM (active); in assay [16], 28.2 µM (active). The activity change, negative = inhibition was 16.6% (inactive) in assay [2], 5.32% (inactive) in assay [4] and 3.62% (inactive) in assay [15]. Further, in [5], the activity, negative = inhibition was 4.55% (inactive). Moreover, the call in assay [8] was inactive. In addition, the Potency result in assay [9], in assay [11] and in [17] was “inactive” throughout. For the same compound, the max response worked out at 21.6% in assay [15] (setting [20]) and 22.6% in [15] (setting [21]).
Take `CN(C)Cc1ccccc1-c1cncnc1Nc1ccncc1`: the figures for the Potency in [1], in assay [6] and in assay [7] were > 11.4 µM (inactive), > 46 µM (inactive) and > 46 µM (inactive), respectively. Further, the figures for the activity change, negative = inhibition in [2], in [4] and in assay [15] were -25.5% (inactive), 10.2% (inactive) and 4.9% (inactive), respectively. The activity, negative = inhibition in assay [5] is 5.07% (inactive). In addition, the call in assay [8] was inactive. In addition, the Potency entry in [9], in [18], in assay [16] and in [17] was “inactive” in each case. Moreover, the max response was found to be 13.6% in assay [15] (setting [20]) and 17.6% in assay [15] (setting [21]).
Consider `Cc1noc(C)c1-c1ccc2ncnc(NCc3cccnc3)c2c1`, for which the Potency is > 11.4 µM (inactive) in assay [1]; 0.316 µM (active) in [3]; > 46 µM (inactive) in [6]; > 46 µM (inactive) in assay [7]; 2.51 µM (active) in [10]; 0.02 µM (active) in assay [12]. Also, the Potency in [19] is 3.16 µM (active); in assay [18], 0.794 µM (active). Besides, the activity change, negative = inhibition in assay [2] is 26.4% (inactive); in assay [15], -3.3% (inactive). Moreover, in assay [8], the call was inactive. The Potency result in assay [9], in assay [11], in assay [16] and in assay [17] was “inactive” throughout. Also, the max response in assay [15] (setting [20]) is 10.5%; in assay [15] (setting [21]) it was 6%.
On to `CCNc1ncc2nc(C)c(=O)n(-c3ccc(OC)cc3)c2n1`, for which the Potency in assay [1] was > 11.4 µM (inactive); in [3], 15.8 µM (active); in assay [7], > 46 µM (inactive). In addition, the activity change, negative = inhibition was -29.8% (inactive) in assay [2], 14.3% (inactive) in assay [4] and 4.59% (inactive) in [15]. For the same compound, the activity, negative = inhibition in assay [5] is -9.6% (inactive). Also, the result in assay [8] was inactive. The Potency result in assay [10], in [12], in assay [18], in assay [16] and in assay [17] was “inactive” in each case. In addition, the activation in assay [19] is -10.1% (inactive). Besides, the max response in assay [15] (setting [20]) was 11.9%; in assay [15] (setting [21]), 15%.
`CNc1cc(-c2c(C)noc2C)ncn1`: the Potency in assay [1] is > 11.4 µM (inactive); in [3] it was 5.01 µM (active); in [6] it was > 46 µM (inactive); in [7] it was > 46 µM (inactive); in assay [19], 3.16 µM (active). Besides, the activity change, negative = inhibition in [2] is 25.4% (inactive); in assay [4], 3.01% (inactive); in assay [15], 4.96% (inactive). Moreover, the compound was classed as inactive in assay [8]. Moreover, the Potency entry in assay [9], in assay [18], in [16] and in assay [17] was “inactive” in each case. In addition, the max response was found to be 25.8% in [15] (setting [20]) and 27.2% in [15] (setting [21]).
